Inconclusive results are not listed. Activity calls are given as the source filed them. How the source made its calls: active means hit-call score of the fitted dose curve at least 0.9, where 1 is the maximum; inconclusive means response in the unintended direction; inactive means score below 0.9.

The nature of assay [1]: TOX21_p53_BLA_p2_viability: Viability Assessment in the Tox21 HCT-116 p53 Agonism Beta-lactamase Assay, Phase 2 (AID 2283591).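 Further: compound exposure lasted 16 h at 37 °C; actives lower the ATP signal meaning cytotoxicity.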 The essentials: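 Cytotoxicity readout: CellTiter-Glo ATP luminescence, 30 min at room temperature, after the beta-lactamase read. Cells were HCT116 exposed 16 h at 37C to compounds pin-transferred at 217-fold dilution from DMSO stocks.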
Assay [2] can be described thus: TOX21_p53_BLA_p4_viability: Viability Assessment in the Tox21 HCT-116 p53 Agonism Beta-lactamase Assay, Phase 4 (AID 2283597).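 Further: hits lower the luminescence signal meaning cytotoxicity.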 The essentials:
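HCT-116 p53-bla cells, 4000/well, dosed after 5 h attachment and incubated 16 h at 37 °C, 5% CO2. Viability from CellTiter-Glo ATP luminescence after 30 min at room temperature, taken after the beta-lactamase read; loss of signal indicates cytotoxicity.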

Assay [3] can be described thus: TOX21_p53_BLA_p5_viability: Viability Assessment in the Tox21 HCT-116 p53 Agonism Beta-lactamase Assay, Phase 5 (AID 2283600). A digest of the protocol: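 HCT-116 p53 beta-lactamase reporter cells, 4000/well, were exposed to compound (pin transfer, 217-fold dilution) for 16 hours at 37C. Cellular ATP was read by CellTiter-Glo luminescence after 30 min at room temperature.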

Assay [4] deals with Cellular tumor antigen p53 (Homo sapiens) (UniProt P04637). Put plainly: TOX21_p53_BLA_p4_ratio: Tox21 HCT-116 p53 Agonism Beta-lactamase Assay, Ratio, Phase 4 (AID 2283601). The essentials:
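Signal is the blue/green (460nm/530nm) ratio of cleaved versus uncleaved CCF4-AM substrate, read after 2 h substrate loading. Cells were HCT116 carrying the p53-responsive beta-lactamase reporter, dosed 16 h at 37C, 5% CO2; CellTiter-Glo measured in parallel.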

For assay [5] the target is unchanged. Briefly: TOX21_p53_BLA_p2_ratio: Tox21 HCT-116 p53 Agonism Beta-lactamase Assay, Ratio, Phase 2 (AID 2283592). The essentials: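 HCT-116 cells with p53-responsive beta-lactamase reporter, 4000 cells/well, preincubated 5 h, then compound in DMSO (217-fold dilution) for 16 h at 37C. CCF4-AM substrate 2 h at room temperature; 460/530 nm emission ratio fitted upward versus DMSO.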

A short description of assay [6]: TOX21_p53_BLA_p3_viability: Viability Assessment in the Tox21 HCT-116 p53 Agonism Beta-lactamase Assay, Phase 3 (AID 2283593).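 Further: cells exposed to compound for 16 h before reading.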 The essentials:
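Cellular ATP was quantified by CellTiter-Glo luminescence, read after 30 min at room temperature. Beforehand, HCT116 cells (4000/well) received compound 5 h post-seeding, 217-fold diluted from DMSO, then incubated 16 h at 37C.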

In assay [7] the target is Cellular tumor antigen p53 (Homo sapiens) (UniProt P04637). Put plainly: TOX21_p53_BLA_p3_ratio: Tox21 HCT-116 p53 Agonism Beta-lactamase Assay, Ratio, Phase 3 (AID 2283596). A digest of the protocol: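 HCT116 p53-bla cells (4000/well) given compound in DMSO (217-fold dilution) after 5 h, incubated 16 h at 37C. CCF4-AM substrate 2 h at room temperature; 460/530 nm emission ratio, gain fitted against DMSO.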

For assay [8] the target is unchanged. Briefly: TOX21_p53_BLA_p5_ratio: Tox21 HCT-116 p53 Agonism Beta-lactamase Assay, Ratio, Phase 5 (AID 2283599). A digest of the protocol:
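Beta-lactamase reporter ratio (blue 460 nm over green 530 nm, 405 nm excitation) after 2 h CCF4-AM loading, in HCT-116 cells exposed 16 h at 37 C to compounds pinned at 217-fold dilution. Increases relative to DMSO baseline scored.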

Sequence of Cellular tumor antigen p53 (Homo sapiens) (P04637 whole entry, looked up): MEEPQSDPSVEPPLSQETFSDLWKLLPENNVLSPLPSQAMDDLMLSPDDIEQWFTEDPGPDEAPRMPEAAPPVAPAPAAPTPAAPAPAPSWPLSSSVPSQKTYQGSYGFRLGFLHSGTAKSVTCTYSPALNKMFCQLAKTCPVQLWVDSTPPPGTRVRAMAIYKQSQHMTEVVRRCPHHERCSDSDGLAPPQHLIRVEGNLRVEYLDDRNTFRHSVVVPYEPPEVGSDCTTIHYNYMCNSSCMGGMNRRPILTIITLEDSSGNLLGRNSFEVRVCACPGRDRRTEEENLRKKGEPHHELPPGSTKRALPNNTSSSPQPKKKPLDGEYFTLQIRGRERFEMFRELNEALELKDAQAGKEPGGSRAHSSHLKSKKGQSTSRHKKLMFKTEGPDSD

Regarding `Brc1ccccc1`, the molecule was called inactive in assay [1], in assay [2] and in assay [3].

For the molecule `CC(=O)[C@H]1CC[C@H]2[C@@H]3CC[C@H]4C[C@H](O)CC[C@]4(C)[C@H]3C(=O)C[C@]12C`, the molecule was called inactive in assay [1] and in assay [2].

For the molecule `CS(=O)(=O)Cl`, the molecule was classed as inactive in assay [1], in assay [2], in assay [3] and in assay [4].

With `N#CC(C#N)=Cc1ccc(O)c(O)c1`, the result in assay [5], in assay [6], in assay [7], in assay [2], in assay [8] and in assay [3] was inactive. Moreover, the result in assay [4] was inactive.

On to `Cc1cc(Cl)ccc1N=CN(C)C`, for which the result in assay [5], in assay [6], in assay [7], in assay [2], in assay [8] and in assay [3] was inactive. Also, the result in assay [4] was inactive.

On to `ClC=CCl`, for which the outcome in assay [5], in assay [6], in assay [7], in assay [2], in assay [8] and in assay [3] was inactive. Besides, the outcome in assay [4] was inactive.

As to `N[C@@H]1C[C@H]1c1ccccc1`, the outcome in assay [5], in assay [6], in assay [7], in assay [2] and in assay [8] was inactive.

Take `Cc1cccc(N)c1C`: the molecule was called inactive in assay [1], in assay [2], in assay [8], in assay [3] and in assay [4].

For `O=C(Cl)C(Cl)(Cl)Cl`, the outcome in assay [1], in assay [2], in assay [3] and in assay [4] was inactive.

As a reminder, the AC50 is the concentration at which the activity in the assay is half-maximal. Turning to `BrCC(Br)(Br)Br`, the values for the AC50 in assay [5] and in assay [7] were 84.7 µM (active) and 13.1 µM (active), respectively. The molecule was called inactive in assay [6], in assay [2], in assay [8], in assay [3] and in assay [4].

As for `CCCN(CCC)C(=O)Cc1c(-c2ccc(Cl)cc2)nc2ccc(Cl)cn12`, the molecule was classed as inactive in assay [1], in assay [2], in assay [3] and in assay [4].

On to `N#CNC#N`, for which the outcome in assay [1], in assay [2], in assay [3] and in assay [4] was inactive.

On to `C=C[C@H]1CN2CC[C@H]1C[C@@H]2[C@@H](O)c1ccnc2ccccc12`, for which the outcome in assay [5], in assay [6], in assay [7], in assay [2], in assay [8] and in assay [3] was inactive. The outcome in assay [4] was inactive.

For the molecule `c1ccc(C2(c3ccccc3)CC2C2=NCCN2)cc1` (stereo not drawn), the outcome in assay [1], in assay [2] and in assay [3] was inactive.

As to `CNC(=O)Oc1c(C(C)(C)C)cc(C)cc1C(C)(C)C`, the result in assay [5] and in assay [6] was inactive.

With `COC1=CC=C2[C@H]3Cc4ccc(OC)c5c4[C@@]2(CCN3C)[C@H]1O5`, the outcome in assay [5], in assay [6], in assay [7], in assay [2], in assay [8] and in assay [3] was inactive. Besides, in assay [4], the outcome was inactive.

For the origin of these results see PubChem BioAssay (EPA / NIEHS).
